{
  "source": "PubChem BioAssay",
  "key": {"[1]": {"assay": "A549 cell viability effects, profiling panel, calcein-AM fluorescence, 48 h, basal (AID 1162); also: test concentration not given here", "conditions": "higher = more signal"}, "[2]": {"assay": "adipocyte viability effects, profiling panel, cell-based, 3T3-L1 adipocytes, calcein-AM fluorescence, 48 h, basal (AID 1163); also: test concentration not given here", "conditions": "3T3-L1 adipocytes viability, higher = more signal"}, "[3]": {"assay": "HepG2 cell viability effects, profiling panel, calcein-AM fluorescence, 48 h, basal (AID 1164); also: test concentration not given here", "conditions": "higher = more signal"}, "[4]": {"assay": "MM1S cell viability effects, profiling panel, calcein-AM fluorescence, 48 h, basal (AID 1165);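 also: viability of MM1S multiple myeloma cells under basal unstimulated conditions; test concentration not given here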", "conditions": "higher = more signal"}, "[5]": {"assay": "basal RPMI8226 viability, no added stimulus, profiling panel, cell-based, calcein-AM fluorescence, 48 h, PK04 Diversity Set (AID 1166);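 also: cells grown under basal conditions without added stimulus; test concentration not given here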", "conditions": "RPMI8226 myeloma viability, higher = more signal"}, "[6]": {"assay": "basal HepG2 mitochondrial membrane potential changes, profiling panel, cell-based, JC-1 fluorescence, 24 h, 100 nL compound (AID 1167); also: test concentration not given here", "conditions": "higher = more signal"}, "[7]": {"assay": "basal 3T3-L1 adipocyte mitochondrial potential changes, profiling panel, cell-based, JC-1 fluorescence, 3T3-L1 adipocytes, 24 h, 100 nL compound (AID 1168); also: test concentration not given here", "conditions": "JC-1 mitochondrial fluorescence, higher = more signal, called active from +8 up or from −8 down"}, "[8]": {"assay": "basal RPMI8226 mitochondrial membrane potential changes, profiling panel, cell-based, JC-1 fluorescence, 24 h, 100 nL compound (AID 1169); also: test concentration not given here", "conditions": "RPMI8226 myeloma, JC-1 mitochondrial potential fluorescence, higher = more signal"}, "[9]": {"assay": "basal MM1S mitochondrial membrane potential changes, profiling panel, cell-based, JC-1 fluorescence, 24 h, 100 nL compound (AID 1170); also: test concentration not given here", "conditions": "higher = more signal"}, "[10]": {"assay": "A549 lung cancer cell viability effects, profiling panel, resazurin fluorescence, 24 h, PK04 Diversity Set (AID 1171); also: test concentration not given here", "conditions": "higher = more signal, called active from +8 up or from −8 down"}, "[11]": {"assay": "HepG2 liver cancer cell viability effects, profiling panel, resazurin fluorescence, 24 h, PK04 Diversity Set (AID 1172); also: test concentration not given here", "conditions": "higher = more signal"}, "[12]": {"assay": "basal S. cerevisiae growth modulation, no modifier, primary screen, OD600, strain BY4716, 24 h, basal condition (AID 1173)", "conditions": "OD600, 24 h, higher = more signal, called active from +8 up or from −8 down"}, "[13]": {"assay": "MM1S myeloma cell viability, profiling panel, resazurin fluorescence, basal, 24 h, PK04 Diversity Set (AID 1174);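 also: MM1S multiple myeloma cell line; test concentration not given here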", "conditions": "higher = more signal, called active from +8 up or from −8 down"}, "[14]": {"target": "Dihydroorotate dehydrogenase (quinone), mitochondrial (Plasmodium falciparum (isolate 3D7)) (UniProt Q08210)", "sequence (Q08210 whole entry, looked up)": "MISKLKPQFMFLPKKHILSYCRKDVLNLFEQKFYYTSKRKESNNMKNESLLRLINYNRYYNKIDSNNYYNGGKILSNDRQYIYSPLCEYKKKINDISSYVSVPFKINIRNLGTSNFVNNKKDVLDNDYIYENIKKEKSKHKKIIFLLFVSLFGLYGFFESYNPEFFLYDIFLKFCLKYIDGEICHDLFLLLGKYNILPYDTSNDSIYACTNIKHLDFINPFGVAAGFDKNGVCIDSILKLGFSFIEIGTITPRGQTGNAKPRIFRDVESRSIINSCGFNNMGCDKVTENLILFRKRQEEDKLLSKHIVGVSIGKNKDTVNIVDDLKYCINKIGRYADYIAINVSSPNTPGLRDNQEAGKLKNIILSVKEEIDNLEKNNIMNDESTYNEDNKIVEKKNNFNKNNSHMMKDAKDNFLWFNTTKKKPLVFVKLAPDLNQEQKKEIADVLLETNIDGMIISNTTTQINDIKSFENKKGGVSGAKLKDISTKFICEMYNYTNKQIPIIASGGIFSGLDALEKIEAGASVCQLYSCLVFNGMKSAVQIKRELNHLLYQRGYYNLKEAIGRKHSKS", "assay": "PfDHODH enzyme inhibitors, primary screen, biochemical, C-terminal His tag, absorbance 600 nm (AID 1175);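 also: recombinant parasite enzyme with a five histidine tag at its C terminus; test concentration not given here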", "conditions": "DCIP absorbance 600 nm, higher = more signal, called active from +8 up or from −8 down"}, "[15]": {"assay": "P. aeruginosa biofilm formation inhibitors, primary screen, strain PAO1, LB-PBS medium, absorbance 600 nm (AID 1176); also: test concentration not given here", "conditions": "P. aeruginosa PAO1 growth/biofilm, A600, 12 h; higher = more signal"}, "[16]": {"assay": "S. cerevisiae RM11-1a growth modifiers, primary screen, strain RM11-1a, OD600, basal, 24 h (AID 1177);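 also: cultures grown under basal conditions with no added stressor; test concentration not given here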", "conditions": "OD600, 24 h, higher = more signal, called active from +8 up or from −8 down"}, "[17]": {"assay": "E. coli acrAB mutant growth effects, primary screen, E. coli filamentation inducers, strain DRC39, OD650, 24 h (AID 1178);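 also: growth measured as culture turbidity by optical density at 650 nm; test concentration not given here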", "conditions": "higher = more signal, called active from +8 up or from −8 down"}, "[18]": {"assay": "E. coli acrAB mutant growth effects, primary screen, E. coli filamentation inducers, strain DRC39, OD650, 48 h (AID 1179);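 also: screen aims at cell division blockers that make cells filament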", "conditions": "E. coli DRC39 delta-acrAB growth, higher = more signal, called active from +8 up or from −8 down"}, "[19]": {"assay": "RPMI8226 myeloma cell viability, profiling panel, resazurin fluorescence, basal, 24 h, PK04 Diversity Set (AID 1180);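 also: RPMI8826 multiple myeloma cell line at 5000 cells per well; test concentration not given here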", "conditions": "higher = more signal"}, "[20]": {"target": "E3 ubiquitin-protein ligase XIAP (Homo sapiens) (UniProt P98170)", "sequence (P98170 whole entry, looked up)": "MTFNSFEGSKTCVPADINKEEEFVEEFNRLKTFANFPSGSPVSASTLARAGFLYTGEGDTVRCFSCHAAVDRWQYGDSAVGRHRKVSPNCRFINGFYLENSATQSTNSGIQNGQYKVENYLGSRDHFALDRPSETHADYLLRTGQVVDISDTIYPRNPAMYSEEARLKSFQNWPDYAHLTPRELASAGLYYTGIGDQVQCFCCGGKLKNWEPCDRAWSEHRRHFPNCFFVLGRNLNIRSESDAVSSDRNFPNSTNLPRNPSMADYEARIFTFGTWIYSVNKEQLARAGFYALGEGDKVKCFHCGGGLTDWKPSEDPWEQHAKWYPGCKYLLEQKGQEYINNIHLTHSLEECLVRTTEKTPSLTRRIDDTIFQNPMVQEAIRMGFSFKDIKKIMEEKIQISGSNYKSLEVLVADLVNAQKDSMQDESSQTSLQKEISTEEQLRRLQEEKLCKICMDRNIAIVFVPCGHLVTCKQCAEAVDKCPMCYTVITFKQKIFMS", "assay": "XIAP binders, primary screen, biophysical, small-molecule microarray, fluorescence 635 nm (AID 1181);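 also: score merges 667 nm emission and signal to noise over triplicate slides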", "conditions": "small-molecule microarray binding, higher = more signal"}},
  "note": "Active and inactive are the calls of the source. Unless noted, no rule for the calls is given here.",
  "data": [
    {"compound": "CN(C)c1ccc(C(O)C2C=CC3C(=O)N(c4ccccc4)C(=O)C3N2Nc2ccc([N+](=O)[O-])cc2)cc1", "note": "(stereo not given)", "values": [
      {"measurement": "z-score", "setting": "[1]", "result": -0.455},
      {"measurement": "z-score", "setting": "[2]", "result": -1.25},
      {"measurement": "z-score", "setting": "[3]", "result": 0.583},
      {"measurement": "z-score", "setting": "[4]", "result": -0.676},
      {"measurement": "z-score", "setting": "[5]", "result": -0.215},
      {"measurement": "z-score", "setting": "[6]", "result": -1.01},
      {"measurement": "z-score", "setting": "[7]", "result": "-2.19 (inactive)"},
      {"measurement": "z-score", "setting": "[8]", "result": -0.296},
      {"measurement": "z-score", "setting": "[9]", "result": -0.907},
      {"measurement": "z-score", "setting": "[10]", "result": "-0.272 (inactive)"},
      {"measurement": "z-score", "setting": "[11]", "result": -0.529},
      {"measurement": "z-score", "setting": "[12]", "result": "-0.491 (inactive)"},
      {"measurement": "z-score", "setting": "[13]", "result": "-0.96 (inactive)"},
      {"measurement": "composite z-score", "setting": "[14]", "result": "0.835 (inactive)"},
      {"measurement": "z-score", "setting": "[15]", "result": "0.617 (inactive)"},
      {"measurement": "z-score", "setting": "[16]", "result": "0.706 (inactive)"},
      {"measurement": "z-score", "setting": "[17]", "result": "-0.876 (inactive)"},
      {"measurement": "z-score", "setting": "[18]", "result": "-0.914 (inactive)"},
      {"measurement": "z-score", "setting": "[19]", "result": -1.41},
      {"measurement": "composite z-score", "setting": "[20]", "result": -0.359}
    ]},
    {"compound": "O=C1O[C@H](c2ccccc2)[C@H](c2ccccc2)N2[C@H]1[C@@H](C(=O)Nc1nc3ccccc3s1)[C@]1(C(=O)Nc3ccc(C#CCCO)cc31)[C@H]2c1ccc(O)cc1", "values": [
      {"measurement": "z-score", "setting": "[1]", "result": 0.695},
      {"measurement": "z-score", "setting": "[2]", "result": 0.215},
      {"measurement": "z-score", "setting": "[3]", "result": -0.257},
      {"measurement": "z-score", "setting": "[4]", "result": -2.26},
      {"measurement": "z-score", "setting": "[5]", "result": -3.96},
      {"measurement": "z-score", "setting": "[6]", "result": -3.86},
      {"measurement": "z-score", "setting": "[7]", "result": "-0.525 (inactive)"},
      {"measurement": "z-score", "setting": "[8]", "result": -1.25},
      {"measurement": "z-score", "setting": "[9]", "result": -1.48},
      {"measurement": "z-score", "setting": "[10]", "result": "0.679 (inactive)"},
      {"measurement": "z-score", "setting": "[11]", "result": 0.506},
      {"measurement": "z-score", "setting": "[12]", "result": "0.14 (inactive)"},
      {"measurement": "z-score", "setting": "[13]", "result": "0.157 (inactive)"},
      {"measurement": "composite z-score", "setting": "[14]", "result": "-0.253 (inactive)"},
      {"measurement": "z-score", "setting": "[15]", "result": "1.04 (inactive)"},
      {"measurement": "z-score", "setting": "[16]", "result": "0.604 (inactive)"},
      {"measurement": "z-score", "setting": "[17]", "result": "0.266 (inactive)"},
      {"measurement": "z-score", "setting": "[18]", "result": "0.145 (inactive)"},
      {"measurement": "z-score", "setting": "[19]", "result": -2.4},
      {"measurement": "composite z-score", "setting": "[20]", "result": 1.01}
    ]},
    {"compound": "C[N+](C)(C)CCCCCCNC(=O)[C@H]1C[C@H]2C(=O)NCC(=O)N2[C@H]1c1ccc(O)cc1", "values": [
      {"measurement": "z-score", "setting": "[1]", "result": -0.93},
      {"measurement": "z-score", "setting": "[2]", "result": -0.313},
      {"measurement": "z-score", "setting": "[3]", "result": -0.799},
      {"measurement": "z-score", "setting": "[4]", "result": -1.17},
      {"measurement": "z-score", "setting": "[5]", "result": -0.121},
      {"measurement": "z-score", "setting": "[6]", "result": -1.71},
      {"measurement": "z-score", "setting": "[7]", "result": "-0.159 (inactive)"},
      {"measurement": "z-score", "setting": "[8]", "result": 0.0729},
      {"measurement": "z-score", "setting": "[9]", "result": -0.235},
      {"measurement": "z-score", "setting": "[10]", "result": "0.14 (inactive)"},
      {"measurement": "z-score", "setting": "[11]", "result": 0.767},
      {"measurement": "z-score", "setting": "[12]", "result": "-0.275 (inactive)"},
      {"measurement": "z-score", "setting": "[13]", "result": "-0.301 (inactive)"},
      {"measurement": "composite z-score", "setting": "[14]", "result": "-0.435 (inactive)"},
      {"measurement": "z-score", "setting": "[15]", "result": "0.823 (inactive)"},
      {"measurement": "z-score", "setting": "[16]", "result": "0.0387 (inactive)"},
      {"measurement": "z-score", "setting": "[17]", "result": "-0.298 (inactive)"},
      {"measurement": "z-score", "setting": "[18]", "result": "-0.785 (inactive)"},
      {"measurement": "z-score", "setting": "[19]", "result": -0.116},
      {"measurement": "composite z-score", "setting": "[20]", "result": 0.175}
    ]},
    {"compound": "C=CCC(OC(C)=O)[C@@H]1[C@@H](N(Cc2ccc(-c3cccc(C(F)(F)F)c3)o2)C(=O)c2ccc(-c3ccccc3)cc2)c2cc(OCCCO)ccc2N1C(=O)c1ccc2ccccc2n1", "note": "(stereo not given in full)", "values": [
      {"measurement": "z-score", "setting": "[1]", "result": -0.157},
      {"measurement": "z-score", "setting": "[2]", "result": 0.585},
      {"measurement": "z-score", "setting": "[3]", "result": -0.474},
      {"measurement": "z-score", "setting": "[4]", "result": 0.0887},
      {"measurement": "z-score", "setting": "[5]", "result": 0.458},
      {"measurement": "z-score", "setting": "[6]", "result": 2.07},
      {"measurement": "z-score", "setting": "[7]", "result": "-0.572 (inactive)"},
      {"measurement": "z-score", "setting": "[8]", "result": 0.378},
      {"measurement": "z-score", "setting": "[9]", "result": -0.0621},
      {"measurement": "z-score", "setting": "[10]", "result": "0.264 (inactive)"},
      {"measurement": "z-score", "setting": "[11]", "result": -0.0845},
      {"measurement": "z-score", "setting": "[12]", "result": "1.59 (inactive)"},
      {"measurement": "z-score", "setting": "[13]", "result": "0.328 (inactive)"},
      {"measurement": "composite z-score", "setting": "[14]", "result": "-0.32 (inactive)"},
      {"measurement": "z-score", "setting": "[15]", "result": "0.857 (inactive)"},
      {"measurement": "z-score", "setting": "[16]", "result": "0.859 (inactive)"},
      {"measurement": "z-score", "setting": "[17]", "result": "-0.347 (inactive)"},
      {"measurement": "z-score", "setting": "[18]", "result": "-0.302 (inactive)"},
      {"measurement": "z-score", "setting": "[19]", "result": -0.556},
      {"measurement": "composite z-score", "setting": "[20]", "result": -0.152}
    ]}
  ]
}
